Data from PubChem BioAssay AID1159580 (chemical genetic matrix, 2015).
Values joined by “and” are separate entries in the source; they are usually repeats but may differ in a detail not shown here. Identical values can stand only once. In all, about 5,500 compounds went through this assay and about 2,000 (36%) were called active. Inconclusive results (about 18%) are left out. No stated cut-off is given here; in the data, active means normalized growth mostly below about 0.91 (no sharp cut-off); inconclusive means no clear call, values can overlap the other calls; inactive means mostly above about 0.92. Some of the results follow.

Assay: chemical genetic growth profiling, strain panel (AID 1159580);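 further: tested at 20 µM; growth read once vehicle control cultures reached saturation at 30 °C; 1 = growth at the plate median or of vehicle wells; lower values mean less growth of the strain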
Conditions: S. cerevisiae deletion strains, growth OD

Measured: normalized growth

CN(C)CCN(Cc1cccs1)c1ccccn1
inactive: locus YAL021C, strain ccr4, hits give low values 1 | locus YAL026C, strain drs2, hits give low values 1.01 | locus YAL030W, strain snc1, hits give low values 1 | locus YAL040C, strain CLN3, hits give low values 1.02 | locus YBL061C, strain skt5, hits give low values 1 | locus YBR009C, strain hhf1, hits give low values 0.996 | locus YBR021W, strain FUR4, hits give low values 1.01 | locus YBR023C, strain chs3, hits give low values 1.01 | locus YBR171W, strain sec66, hits give low values 1.01 | locus YBR229C, strain ROT2, hits give low values 1 | locus YBR231C, strain swc5, hits give low values 1.01 | locus YBR279W, strain paf1, hits give low values 1 | locus YCL011C, strain gbp2, hits give low values 1.01 | locus YCL016C, strain dcc1, hits give low values 1.01 | locus YCL029C, strain bik1, hits give low values 1.02 | locus YCL061C, strain MRC1 (second series), hits give low values 1.01 | locus YCL061C, strain MRC1, hits give low values 1.01 | locus YCL069W, strain vba3, hits give low values 1.01 | locus YCR088W, strain abp1, hits give low values 1.01 | locus YDL005C, strain med2, hits give low values 1.01 | locus YDL035C, strain GPR1, hits give low values 1 | locus YDL040C, strain nat1, hits give low values 1.01 | locus YDL074C, strain BRE1, hits give low values 0.974 | locus YDL101C, strain DUN1, hits give low values 0.99 | locus YDL134C, strain PPH21, hits give low values 1.02 | locus YDL185W, strain tfp1, hits give low values 1.02 | locus YDL192W, strain arf1, hits give low values 1.01 | locus YDR001C, strain nth1, hits give low values 1.01 | locus YDR069C, strain doa4, hits give low values 1 | locus YDR101C, strain arx1, hits give low values 0.957 | locus YDR137W, strain rgp1, hits give low values 1.03 | locus YDR150W, strain NUM1, hits give low values 1.02 | locus YDR159W, strain sac3, hits give low values 1.01 | locus YDR162C, strain NBP2, hits give low values 1.01 | locus YDR195W, strain ref2 0.999 | locus YDR297W, strain sur2, hits give low values 0.999 | locus YDR318W, strain mcm21, hits give low values 1.02 | locus YDR334W, strain swr1, hits give low values 1.02 | locus YDR335W, strain msn5, hits give low values 1.01 | locus YDR363W, strain ESC2, hits give low values 0.986 | locus YDR388W, hits give low values 1.02 | locus YDR392W, strain spt3, hits give low values 1.01 | locus YDR502C, strain sam2, hits give low values 1 | locus YEL003W, strain gim4, hits give low values 1.01 | locus YEL037C, strain rad23, hits give low values 1.01 | locus YEL061C, strain CIN8 (second series), hits give low values 1.01 | locus YEL061C, strain CIN8, hits give low values 1 | locus YER002W, strain NOP16, hits give low values 1.01 | locus YER015W, strain faa2, hits give low values 1 | locus YER016W, strain bim1, hits give low values 1.01 | locus YER110C, hits give low values 1.01 | locus YER111C, strain swi4, hits give low values 1.02 | locus YER155C, strain BEM2 (second series), hits give low values 1.01 | locus YER155C, strain BEM2, hits give low values 1.01 | locus YER167W, strain BCK2, hits give low values 1.01 | locus YFR010W, strain ubp6, hits give low values 1.01 | locus YGL078C, strain dbp3, hits give low values 1.01 | locus YGL086W, strain mad1, hits give low values 0.982 | locus YGL167C, strain pmr1, hits give low values 1.01 | locus YGL173C, strain kem1, hits give low values 1.01 | locus YGL227W, strain vid30, hits give low values 1.01 | locus YGL240W, strain doc1, hits give low values 1.02 | locus YGL248W, strain PDE1, hits give low values 0.993 | locus YGL253W, strain hxk2, hits give low values 1.02 | locus YGR078C, strain PAC10, hits give low values 1.01 | locus YGR135W, strain pre9, hits give low values 1.05 | locus YGR229C, strain SMI1, hits give low values 0.996 | locus YGR252W, strain gcn5, hits give low values 1.07 | locus YHR013C, strain ard1, hits give low values 0.993 | locus YHR027C, strain rpn1, hits give low values 1 | locus YHR030C, strain SLT2, hits give low values 1.01 and 0.934 | locus YHR079C, strain IRE1 (second series), hits give low values 1.01 | locus YHR079C, strain IRE1, hits give low values 0.98 | locus YHR094C, strain hxt1, hits give low values 1.01 | locus YHR129C, strain ARP1, hits give low values 1.01 | locus YHR142W, strain chs7, hits give low values 1.01 | locus YHR200W, strain rpn10, hits give low values 1.01 | locus YIL066C, strain RNR3, hits give low values 1.01 | locus YIL073C, strain SPO22, hits give low values 1.07 | locus YIL125W, strain kgd1, hits give low values 0.993 | locus YIR030C, strain dcg1, hits give low values 1.01 | locus YJL092W, strain hpr5, hits give low values 1 | locus YJL095W, strain BCK1 (second series), hits give low values 1.01 | locus YJL095W, strain BCK1, hits give low values 0.993 and 0.95 | locus YJL115W, strain asf1, hits give low values 1.03 | locus YJL129C, strain trk1, hits give low values 1 | locus YJL134W, strain LCB3, hits give low values 1.01 | locus YJL154C, strain vps35, hits give low values 1.01 | locus YJL164C, strain tpk1, hits give low values 1 | locus YJL166W, strain qcr8, hits give low values 1 | locus YJL168C, strain set2, hits give low values 1.01 | locus YJL187C, strain SWE1 (second series), hits give low values 0.998 | locus YJL187C, strain SWE1, hits give low values 1 | locus YJR043C, strain POL32, hits give low values 1.01
